From PubChem BioAssay
Active and inactive are the calls of the source. Unless noted, the rule behind the calls is not given here.

Key:
[1] = test system: Wnt5a (protein binding on small-molecule microarray); test: small molecules binding Wnt5a protein – biophysical, small-molecule microarray, 635/667 nm fluorescence, primary screen (AID 1142); conditions: 635 nm fluorescence, higher = more signal;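 note: fluorescence read at 667 nm with signal to noise per printed feature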
[2] = ATP-based viability of Huh7 replicon cells – cell-based, CellTiter-Glo luminescence, basal, 48 h, cytotoxicity control for HCV replication inhibitor project, primary screen (AID 1143); conditions: higher = more signal, called active from +8 up or from −8 down;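 note: Huh7 hepatoma cells carrying a hepatitis C replication reporter with no stimulus; test concentration not given here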
[3] = Pseudomonas biofilm growth suppression – PAO1 strain, BacTiter-Glo luminescence, LB-PBS, primary screen (AID 1144); conditions: P. aeruginosa PAO1 biofilm, 12 h, higher = more signal
[4] = basal CRE-LacZ reporter activity in PC12 – cell-based, unstimulated, primary screen (AID 1145); conditions: no forskolin, luminescence, 4.5 h, higher = more signal, called active from +8 up or from −8 down
[5] = forskolin-driven CRE-LacZ activity in PC12 – cell-based, CRE-LacZ reporter, forskolin-stimulated, primary screen (AID 1146); conditions: luminescence, 4.5 h, higher = more signal, called active from +8 up or from −8 down;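 note: PC12 cells with 6xCRE LacZ reporter stimulated by forskolin 10 µM; beta-galactosidase reporter signal reflecting CREB driven transcription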
[6] = target: Streptavidin (Streptomyces avidinii) (UniProt P22629); test: compounds binding control protein streptavidin – biophysical, small-molecule microarray, 635/667 nm fluorescence, artefact control for SMM compound annotation, primary screen (AID 1147); conditions: higher = more signal;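 note: signal reflects streptavidin binding to arrayed compounds as a control protein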
[7] = probe aInhba binding on compound microarray – biochemical, small-molecule microarray, 635/667 nm fluorescence, primary screen (AID 1148); conditions: higher = more signal;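 note: score merges 667nm spot fluorescence with signal-to-noise for antibody binding to printed compounds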
[8] = target: Torsin-1A (Homo sapiens) (UniProt O14656); test: TOR1A wild-type binding on microarray – cell lysate, small-molecule microarray, lysate, 635/667 nm, primary screen (AID 1149); conditions: COS7 hTOR1A-WT lysate, 635 nm fluorescence, higher = more signal
[9] = target: Torsin-1A (Homo sapiens) (UniProt O14656); test: torsin A mutant lysate binding on microarrays – cell lysate, small-molecule microarray, COS7 lysate, 635/667 nm fluorescence, primary screen (AID 1150); conditions: COS7 hTOR1A mutant lysate, 635 nm fluorescence, higher = more signal;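 note: score pools 667 nm emission and signal to noise measuring lysate protein binding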
[10] = test system: Sonic hedgehog protein (Shh); test: Sonic hedgehog microarray binding compounds – biochemical, small-molecule microarray, 635/667 nm fluorescence, primary screen (AID 1151); conditions: 635 nm fluorescence, higher = more signal;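 note: Shh protein binding to compounds spotted on small-molecule microarray slides; score combines spot fluorescence intensity with signal-to-noise across triplicate slides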
[11] = optical density shifts of acrAB sulA E. coli – strain DRC41, OD650, 48 h, E. coli filamentation inducer project, primary screen (AID 1152); conditions: higher = more signal, called active from +8 up or from −8 down;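 note: E. coli MC1000 strain DRC41 lacking acrAB efflux pump and sulA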
[12] = probe aLefty1 binding on compound microarray – biochemical, small-molecule microarray, 635/667 nm fluorescence, primary screen (AID 1153); conditions: higher = more signal;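 note: score merges spot fluorescence with signal-to-noise ratio from the scanned slide images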
[13] = plasmodial surface anion channel blockers, osmotic lysis – cell-based, P. falciparum Indochina, OD700, 1 h, primary screen (AID 1154); conditions: P. falciparum Indochina infected RBC osmotic lysis, higher = more signal, called active from +8 up or from −8 down
[14] = plasmodial surface anion channel blockers, osmotic lysis – cell-based, P. falciparum Indochina, OD700, 2 h, primary screen (AID 1155);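 note: lysis reports solute entry through the parasite surface anion channel PSAC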; conditions: P. falciparum Indochina infected erythrocytes, higher = more signal, called active from +8 up or from −8 down
[15] = changes in parasitized red cell lysis, either direction – P. falciparum Indochina, OD700, 3 h, PSAC antagonist project, primary screen (AID 1156); conditions: P. falciparum-infected erythrocytes, osmotic lysis, higher = more signal, called active from +8 up or from −8 down
[16] = plasmodial surface anion channel blockers, osmotic lysis – cell-based, P. falciparum Indochina, OD700, 18 h, primary screen (AID 1157); conditions: P. falciparum Indochina infected erythrocytes, osmotic lysis OD700, 18 h; higher = more signal, called active from +8 up or from −8 down
[17] = S6 kinase pathway phospho-S6 level changes – cell-based, A549, cytoblot, luminescence, serum-stimulated, primary screen (AID 1158); conditions: 5 h, higher = more signal;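 note: serum-stimulated A549 lung adenocarcinoma cells; signal is phosphorylated S6 detected by cytoblot immunostaining with HRP secondary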
[18] = target: NADPH oxidase 2 (Homo sapiens) (UniProt P04839); test: compounds shifting NOX2 Amplex Red fluorescence – cell-based, HEK293-NOX2, PMA-stimulated, NOX inhibitor project, primary screen (AID 1159); conditions: 45 min, higher = more signal, called active from +8 up or from −8 down; note: test concentration not given here
[19] = target: NADPH oxidase 4 (Homo sapiens) (UniProt Q9NPH5); test: compounds shifting NOX4 Amplex Red fluorescence – cell-based, HEK293-NOX4, tetracycline-induced, NOX inhibitor project, primary screen (AID 1160); conditions: HEK293-NOX4, Amplex Red H2O2 fluorescence, 45 min; higher = more signal, called active from +8 up or from −8 down
[20] = target: NADPH oxidase 5 (Homo sapiens) (UniProt Q96PH1); test: compounds shifting NOX5 Amplex Red fluorescence – cell-based, HEK293-NOX5, NOX inhibitor project, primary screen (AID 1161); conditions: HEK293-NOX5, ionomycin, 45 min, higher = more signal
Chain of NADPH oxidase 5 (Homo sapiens) (Q96PH1 whole entry, looked up): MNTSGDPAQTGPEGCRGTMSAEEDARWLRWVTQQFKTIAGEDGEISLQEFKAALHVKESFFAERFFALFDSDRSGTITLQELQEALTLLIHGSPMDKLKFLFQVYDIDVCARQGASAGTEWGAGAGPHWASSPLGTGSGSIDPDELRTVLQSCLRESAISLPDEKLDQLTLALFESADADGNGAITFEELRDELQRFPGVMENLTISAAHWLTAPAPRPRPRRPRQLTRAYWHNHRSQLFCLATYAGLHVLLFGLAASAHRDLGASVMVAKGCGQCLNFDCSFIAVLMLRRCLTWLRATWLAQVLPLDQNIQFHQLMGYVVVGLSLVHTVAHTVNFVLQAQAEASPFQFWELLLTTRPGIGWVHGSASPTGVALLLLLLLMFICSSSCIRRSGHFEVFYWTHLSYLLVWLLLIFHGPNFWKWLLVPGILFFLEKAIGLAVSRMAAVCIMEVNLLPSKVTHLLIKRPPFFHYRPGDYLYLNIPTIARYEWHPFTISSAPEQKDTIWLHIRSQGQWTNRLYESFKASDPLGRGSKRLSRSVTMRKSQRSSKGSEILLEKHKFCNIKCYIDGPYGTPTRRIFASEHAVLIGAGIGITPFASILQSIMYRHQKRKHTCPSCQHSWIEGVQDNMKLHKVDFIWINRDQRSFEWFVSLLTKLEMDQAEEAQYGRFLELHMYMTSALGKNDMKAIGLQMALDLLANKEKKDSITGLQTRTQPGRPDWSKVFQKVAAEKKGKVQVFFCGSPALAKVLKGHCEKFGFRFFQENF

Chain of Torsin-1A (Homo sapiens) (O14656 whole entry, looked up): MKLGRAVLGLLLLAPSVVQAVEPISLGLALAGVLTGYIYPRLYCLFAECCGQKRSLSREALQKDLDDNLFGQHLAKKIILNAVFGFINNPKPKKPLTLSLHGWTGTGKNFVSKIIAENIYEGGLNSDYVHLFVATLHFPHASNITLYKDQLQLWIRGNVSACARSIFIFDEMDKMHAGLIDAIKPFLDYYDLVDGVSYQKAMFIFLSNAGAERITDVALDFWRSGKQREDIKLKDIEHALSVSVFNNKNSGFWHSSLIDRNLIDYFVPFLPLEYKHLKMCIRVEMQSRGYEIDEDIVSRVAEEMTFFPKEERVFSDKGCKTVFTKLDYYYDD
Chain of Streptavidin (Streptomyces avidinii) (P22629 whole entry, looked up): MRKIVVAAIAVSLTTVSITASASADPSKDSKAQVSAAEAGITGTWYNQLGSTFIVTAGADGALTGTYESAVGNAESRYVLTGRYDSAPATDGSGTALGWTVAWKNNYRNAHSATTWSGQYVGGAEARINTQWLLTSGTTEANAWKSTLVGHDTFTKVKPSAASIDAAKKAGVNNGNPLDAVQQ
Chain of NADPH oxidase 4 (Homo sapiens) (Q9NPH5 whole entry, looked up): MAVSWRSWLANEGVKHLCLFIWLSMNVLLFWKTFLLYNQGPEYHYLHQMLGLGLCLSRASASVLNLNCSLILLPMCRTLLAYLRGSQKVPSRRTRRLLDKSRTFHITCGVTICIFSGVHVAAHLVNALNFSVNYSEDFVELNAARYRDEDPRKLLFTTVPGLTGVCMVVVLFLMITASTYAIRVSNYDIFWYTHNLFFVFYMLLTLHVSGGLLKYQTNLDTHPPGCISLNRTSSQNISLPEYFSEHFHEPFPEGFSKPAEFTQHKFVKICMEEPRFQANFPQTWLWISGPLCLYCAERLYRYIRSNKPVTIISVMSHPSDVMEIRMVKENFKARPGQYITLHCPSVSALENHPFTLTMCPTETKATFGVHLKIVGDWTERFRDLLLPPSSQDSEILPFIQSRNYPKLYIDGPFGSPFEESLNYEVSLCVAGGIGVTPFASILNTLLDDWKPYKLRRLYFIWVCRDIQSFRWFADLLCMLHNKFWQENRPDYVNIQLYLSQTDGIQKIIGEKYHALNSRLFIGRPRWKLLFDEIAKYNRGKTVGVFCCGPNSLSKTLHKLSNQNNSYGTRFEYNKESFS
Chain of NADPH oxidase 2 (Homo sapiens) (P04839 whole entry, looked up): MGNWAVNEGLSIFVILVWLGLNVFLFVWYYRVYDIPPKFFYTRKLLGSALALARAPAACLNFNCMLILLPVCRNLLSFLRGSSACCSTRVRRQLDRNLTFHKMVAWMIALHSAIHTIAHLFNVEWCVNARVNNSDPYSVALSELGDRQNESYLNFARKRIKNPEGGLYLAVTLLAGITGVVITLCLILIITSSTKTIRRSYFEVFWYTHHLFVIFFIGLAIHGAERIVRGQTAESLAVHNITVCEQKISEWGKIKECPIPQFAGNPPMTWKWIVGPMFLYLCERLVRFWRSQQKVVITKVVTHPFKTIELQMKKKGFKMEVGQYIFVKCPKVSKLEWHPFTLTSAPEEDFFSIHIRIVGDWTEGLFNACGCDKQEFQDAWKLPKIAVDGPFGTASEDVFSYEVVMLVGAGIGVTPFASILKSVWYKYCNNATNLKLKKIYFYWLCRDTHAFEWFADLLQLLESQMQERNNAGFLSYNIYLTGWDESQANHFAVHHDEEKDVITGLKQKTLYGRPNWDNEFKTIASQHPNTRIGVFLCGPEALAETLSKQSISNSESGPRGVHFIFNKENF

Compound	composite z-score [1]	z-score [2]	z-score [3]	z-score [4]	z-score [5]	composite z-score [6]	composite z-score [7]	composite z-score [8]	composite z-score [9]	composite z-score [10]	z-score [11]	composite z-score [12]	z-score [13]	z-score [14]	z-score [15]	z-score [16]	z-score [17]	z-score [18]	z-score [19]	z-score [20]
COc1cc(NN2C(C(O)c3ccccc3)C=CC3C(=O)N(C)C(=O)C32)cc(OC)c1OC (stereo not given)	0.107	-2.51 (inactive)	-0.426 (inactive)	0.0603 (inactive)	-0.126 (inactive)	0.194	0.0184	-0.0091	0.576	0.36	-1.05 (inactive)	0.0455	0.758 (inactive)	0.34 (inactive)	1.21 (inactive)	-0.447 (inactive)	1.44	-3.07 (inactive)	-5.77 (inactive)	-6.19
CCCCC(=C=CC[C@H](O)c1ccc(OCCO)cc1)C[C@H](O)c1cc(Cl)cc(Cl)c1O	-0.223	-0.849 (inactive)	-0.145 (inactive)	7.85 (inactive)	-0.218 (inactive)	0.315	-0.15	0.296	0.51	0.646	-0.118 (inactive)	0.13	21.2 (active)	5.19 (inactive)	1.56 (inactive)	1.73 (inactive)	-0.476	0.51 (inactive)	-0.667 (inactive)	-1.49
Cc1ccc(S[C@]2(C(=O)NCC(C)C)CC(=O)N(C3Cc4ccccc4C3)[C@@H]2c2ccc(CO)cc2I)cc1	-0.305	-0.552 (inactive)	0.491 (inactive)	0.389 (inactive)	1.42 (inactive)	-1.21	-0.182	-0.284	-0.183	-0.51	-0.715 (inactive)	-0.192	2.92 (inactive)	0.768 (inactive)	0.708 (inactive)	0.475 (inactive)	-0.447	1.25 (inactive)	0.0492 (inactive)	1.47
COCCOC(=O)N1C(=O)[C@@]2(c3cc(C#CCC(C(=O)OC)C(=O)OC)ccc31)[C@H](c1ccc(O)cc1)N1[C@H](c3ccccc3)[C@H](c3ccccc3)OC(=O)[C@H]1[C@@H]2C(=O)NC[C@H](O)c1ccccc1	0.295	-2.04 (inactive)	-0.0824 (inactive)	-0.231 (inactive)	-0.196 (inactive)	1.7	-0.0774	0.941	0.468	0.49	1.47 (inactive)	-0.159	1.67 (inactive)	0.223 (inactive)	-5.49 (inactive)	-0.0973 (inactive)	-0.158	1.72 (inactive)	0.876 (inactive)	1.32
CN1C(=O)C2C=CC(C(O)c3cc(C(F)(F)F)cc(C(F)(F)F)c3)N(NC(=O)OC(C)(C)C)C2C1=O (stereo not given)	0.135	-2.4 (inactive)	0.999 (inactive)	0.0467 (inactive)	0.587 (inactive)	1.6	0.29	0.49	1.32	0.433	-1.13 (inactive)	0.363	-0.0698 (inactive)	0.118 (inactive)	-0.548 (inactive)	1.2 (inactive)	-0.636	-0.694 (inactive)	-1.47 (inactive)	1.5
COCCOC(=O)N1C(=O)[C@@]2(c3cc(C#CCNC(N)=O)ccc31)[C@H](c1ccc(O)cc1)N1[C@H](c3ccccc3)[C@H](c3ccccc3)OC(=O)[C@H]1[C@@H]2C(N)=O	-0.503	-0.522 (inactive)	0.175 (inactive)	0.224 (inactive)	0.645 (inactive)	-1.53	-0.331	-0.57	-0.934	-1.56	0.847 (inactive)	-0.67	0.646 (inactive)	0.783 (inactive)	-0.158 (inactive)	0.386 (inactive)	0.285	0.37 (inactive)	0.163 (inactive)	0.361
COc1cc(C(O)C2C=CC3C(=O)N(Cc4ccccc4)C(=O)C3N2n2cnnc2)cc(OC)c1OC (stereo not given)	0.388	-0.429 (inactive)	-1.77 (inactive)	0.636 (inactive)	-0.634 (inactive)	0.267	0.255	0.683	0.671	0.131	1.31 (inactive)	0.431	1.15 (inactive)	-0.129 (inactive)	-0.666 (inactive)	-1.04 (inactive)	0.866	1.24 (inactive)	-0.564 (inactive)	-0.665
CC(C)CNC(=O)[C@@H]1c2ccccc2C(=O)N(C2CCCCC2)[C@H]1c1ccc(CO)cc1	-0.141	-2.94 (inactive)	-0.466 (inactive)	-0.179 (inactive)	-1.55 (inactive)	-0.285	-0.101	0.146	-0.0175	-0.242	3.5 (inactive)	0.259	1.36 (inactive)	0.387 (inactive)	0.472 (inactive)	-0.288 (inactive)	1.24	-0.318 (inactive)	1.42 (inactive)	0.297
